In PubChem BioAssay (NCI):
About 83,000 compounds went through this panel and 20% of them were active in at least one assay; those are over-represented in the sample as a whole.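 Compound tested at a single concentration for 48 hours in 96-well plates; a percent growth value below 10 was scored as active.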 Unmarked numbers belong to inactive results. Activity calls are given as the source filed them.

test system: SNB-19 CNS; assay: NCI-60 one-dose screen, 48 h (100 = growth as untreated, 0 = no growth, -100 = all killed); settings: 10 µM unless noted

In order of rising growth:
1. CC(C)(C)c1cc(C[P+](c2ccccc2)(c2ccccc2)c2ccccc2)cc(C(C)(C)C)c1O  24.5%
2. CCS(=O)(=O)Nc1cccc(Nc2c3cccc(C)c3nc3c(C)cccc23)c1OC  38.8%
3. COC(=O)[C@@H](Cc1c[nH]c2ccccc12)NC(=O)/C=C/c1ccccc1  46.4%
4. O=C(Nc1cccc(C2=NCCN2)c1)c1ccc(N=Nc2ccc(C(=O)Nc3cccc(C4=NCCN4)c3)cc2)cc1  53.2%
5. Cc1cc(Nc2c3ccccc3nc3ccccc23)ccc1NS(C)(=O)=O  58%
6. Cc1cccc2nc3ccccc3c(Nc3ccc(NS(C)(=O)=O)cc3)c12  59.7%
7. N=C(N)c1ccc(-c2ccc(-c3ccco3)o2)cc1F  67.2%
8. O=C(CCCN1CCC(O)(c2ccc(Br)cc2)CC1)c1ccc(F)cc1  78.4%
9. COc1ccc(-c2cc(-c3cc4ccccc4oc3=O)n(-c3ccccc3)n2)cc1  82%
10. CCOC(=O)C1C(=O)C=C(c2ccccc2)CC1c1sc(N(C)Cc2ccccc2)nc1Cl (stereo not given)  89.7%
11. COc1ccc2nc(-c3ccc(-c4noc(-c5ccc(Cl)cc5)n4)cc3)[nH]c2c1  95.6%
12. C#CCO[C@H]1CC[C@H](OCC#C)[C@@H]2[C@H]1[C@H]1C[C@@H]3[C@@]4(C)CCC[C@@](C)(C(=O)OC)[C@@H]4CC[C@@]23C=C1C(C)C  96.1%
13. O=C(CC(=O)c1ccccc1F)Nc1ccc([N+](=O)[O-])cc1  96.9%
14. COc1ccc(/C=C/c2nc(NCCCN(C)C)c3ccccc3n2)cc1  100%
15. O=C1CCCN1C1CCN2CCCc3cccc1c32 (stereo not given)  100%
16. COc1ccc(/C=N/NC(N)=S)c(OC)n1  102%
17. Cc1cc2nc(CN)[nH]c2cc1C  102%
18. CCOC(=O)c1cc(C(=O)OCC)c(C)nc1C  103%
19. COC(=O)CSc1ccc(Cl)cc1  103%
20. Cc1nn(-c2ccccc2)c2nc3c(nc12)C1=NCCN1C(c1ccc(Cl)cc1)N3 (stereo not given)  109%
21. CCOC(=O)C(CCCCC(NC(C)=O)(C(=O)OCC)C(=O)OCC)(NC(C)=O)C(=O)OCC  110%
22. N#Cc1ccc(-c2ccc(-c3cccs3)o2)cc1F  110%
23. ClC1=NC(Cl)C(Cl)=N/C1=N\c1ncn[nH]1 (stereo not given)  111%
24. CCN(C(=O)CCl)C(C)(C)C(SSSC(c1ccc(Cl)cc1)C(C)(C)N(CC)C(=O)CCl)c1ccc(Cl)cc1 (stereo not given)  117%

With `COc1cc2c(cc1OC)-c1cc(OC)c(OC)cc1C(CN(C)C)C2` (stereo not given) the growth was 7.08% [100 µM] (active).
`N=C(N)c1ccc(-c2ccc(-c3cccs3)s2)cc1F` was tested, and the growth was -65.1% (active).
For `COc1cc(OC)cc(-c2ccc(-c3ccc(C(=N)N)s3)s2)c1`, the growth was -82.9% (active).
With `COc1ccc(-c2ccc(-c3ccc(C(=N)N)s3)s2)cc1` the growth was -61.9% (active).
`COC(=O)[C@H](Cc1cn(C)cn1)NC(=O)[C@H](CC(C)C)NC(=O)Nc1cc(C(F)(F)F)cc(C(F)(F)F)c1` was tested, and the growth was -97.9% [100 µM] (active).
For `N/C(=N\O)c1ncc(-c2ccc(C(F)(F)F)cc2)c(NC2CCCCCC2)n1`, the growth was -12.7% [100 µM] (active).
In the case of `O=[N+]([O-])c1ccc(Sc2nc(Cl)nc(NC3CCCC3)n2)cc1`, the growth is reported as -95.5% [100 µM] (active).

test system: U251 CNS; assay: as above; settings: 10 µM unless noted

For `CCS(=O)(=O)Nc1cccc(Nc2c3cccc(C)c3nc3c(C)cccc23)c1OC`, the growth was 7.01% (active).
With `CC(C)(C)c1cc(C[P+](c2ccccc2)(c2ccccc2)c2ccccc2)cc(C(C)(C)C)c1O` the growth was 5.39% (active).
`N=C(N)c1ccc(-c2ccc(-c3ccco3)o2)cc1F` was tested, and the growth was -16.8% (active).
For `COc1ccc(/C=C/c2nc(NCCCN(C)C)c3ccccc3n2)cc1`, the growth was -48.4% (active).
In the case of `CCCCCCCCN=C(NCCCCCCCC)SCc1cccc2ccccc12`, the growth is reported as -98.7% (active).
For `N=C(N)c1ccc(-c2ccc(-c3cccs3)s2)cc1F`, the growth was -86.6% (active).
With `COc1cc(OC)cc(-c2ccc(-c3ccc(C(=N)N)s3)s2)c1` the growth was -90.1% (active).
In the case of `COc1ccc(-c2ccc(-c3ccc(C(=N)N)s3)s2)cc1`, the growth is reported as -70.3% (active).
With `ClC1=NC(Cl)C(Cl)=N/C1=N\c1ncn[nH]1` (stereo not given) the growth was -50.5% (active).

In order of rising growth:
1. O=C1OCC2=C1C(c1ccccc1)c1cc3c(cc1N2CCO)CCC3 (stereo not given)  12%
2. CC(C)CCSc1nc(Nc2ccccc2)c(C#N)c(-c2ccc(F)cc2)n1  14%
3. COC(=O)[C@@H](Cc1c[nH]c2ccccc12)NC(=O)/C=C/c1ccccc1  14.2%
4. Cc1cccc2nc3ccccc3c(Nc3ccc(NS(C)(=O)=O)cc3)c12  15.8%
5. CCN1C(=O)N(CC)C2C1N=C(SC)N2/N=C/C=C/c1ccccc1OC (stereo not given)  16.1%
6. O=C(Nc1cccc(C2=NCCN2)c1)c1ccc(N=Nc2ccc(C(=O)Nc3cccc(C4=NCCN4)c3)cc2)cc1  16.5%
7. COc1ccc(CNc2c3ccccc3nc3ccccc23)cc1F  26.9%
8. Cc1cc(Nc2c3ccccc3nc3ccccc23)ccc1NS(C)(=O)=O  27.1%
9. COc1ccc(-c2cc(-c3cc4ccccc4oc3=O)n(-c3ccccc3)n2)cc1  31.4%
10. C#CCO[C@H]1CC[C@H](OCC#C)[C@@H]2[C@H]1[C@H]1C[C@@H]3[C@@]4(C)CCC[C@@](C)(C(=O)OC)[C@@H]4CC[C@@]23C=C1C(C)C  46.8%
11. CCN(C(=O)CCl)C(C)(C)C(SSSC(c1ccc(Cl)cc1)C(C)(C)N(CC)C(=O)CCl)c1ccc(Cl)cc1 (stereo not given)  63.5%
12. O=C(CCCN1CCC(O)(c2ccc(Br)cc2)CC1)c1ccc(F)cc1  64.4%
13. N#Cc1ccc(-c2ccc(-c3cccs3)o2)cc1F  67.2%
14. COc1ccc2nc(-c3ccc(-c4noc(-c5ccc(Cl)cc5)n4)cc3)[nH]c2c1  78.2%
15. CCOC(=O)C1C(=O)C=C(c2ccccc2)CC1c1sc(N(C)Cc2ccccc2)nc1Cl (stereo not given)  92.7%
16. CC(C)N(C(=S)SSC(=S)N(C(C)C)C(C)C)C(C)C  94.5%
17. O=C(CC(=O)c1ccccc1F)Nc1ccc([N+](=O)[O-])cc1  94.7%
18. C/C(=N\Nc1ccc([N+](=O)[O-])cn1)c1ccc(N)cc1  95.7%
19. COc1ccc(/C=N/NC(N)=S)c(OC)n1  95.8%
20. Cc1cc2nc(CN)[nH]c2cc1C  100%
21. O=C1CCCN1C1CCN2CCCc3cccc1c32 (stereo not given)  103%
22. CCOC(=O)c1cc(C(=O)OCC)c(C)nc1C  103%
23. COC(=O)CSc1ccc(Cl)cc1  103%
24. CCOC(=O)C(CCCCC(NC(C)=O)(C(=O)OCC)C(=O)OCC)(NC(C)=O)C(=O)OCC  104%
25. CCOC(OCC)c1cnc2nc(NC(C)=O)[nH]c(=O)c2n1  104%
